# Laboratory results from ChEMBL document CHEMBL4513216, “Probing the Open Global Health Chemical Diversity Library for Multistage-Active Starting Points for Next-Generation Antimalarials” (ACS Infect Dis, 2020).
# Screen size: about 65,000 compounds; about 2,100 (3.2%) showed an effect of 50% or more. The median lay at about -52%. What follows is part of a selection rich in strong results, with near analogues and random picks from the rest.
# Tested on: Plasmodium falciparum
# Assay: Screen against P. falciparum Asexual Blood Stage (ABS), at 5uM
# Type: functional, Dd2
# Conditions: tested at 5 uM
row,Structure (SMILES),INHIBITION
1,CN1C[C@H](c2ccccc2)[C@H]2CN(C(=O)Cc3cccc(O)c3)CC[C@H]21,48.1%
2,OCc1ccccc1CNCC1CNc2ccnn2C1 (stereo not given),2.15%
3,O=C(Cc1ccon1)N1CCN(c2ccc(F)cc2Cl)CC1,-28.3%
4,Cc1cnn(CC2CCCN2C(=O)c2ccc(OC(C)C)nc2)c1 (stereo not given),-94.7%
5,Cc1ccc(C2CCCN2CC(=O)N(CCC#N)c2ccccc2)cc1 (stereo not given),62.4%
6,CCc1nc(CN2CCCC(NCc3cccc(C(N)=O)c3)C2)no1 (stereo not given),-86.3%
7,Cc1ccccc1SCC(=O)NS(=O)(=O)c1ccc2c(c1)OCCO2,-14.4%
8,Cc1ccccc1CN1CCC2(COCc3cnc(N(C)C)nc32)C1 (stereo not given),54%
9,COc1ccccc1S(=O)(=O)N1CC(N(C)C)Cc2ccccc21 (stereo not given),64.1%
10,Cc1cccc(OCC(O)CN2CCN(c3nccs3)CC2)c1 (stereo not given),-7.68%
11,Cc1ccc(CN2CCOC3(COCCN(CCN(C)C)C3)C2)o1 (stereo not given),-69.1%
12,CC1CCN(C(=O)C2CCN(c3ccc(Cl)cc3C#N)CC2)CC1,60.5%
13,CCN(CC)CC1CN(Cc2ccco2)Cc2nccn2C1 (stereo not given),-52.4%
14,CN1[C@@H](C(=O)NCC2CC2)C[C@@H]2CN(Cc3ccoc3)C[C@@H]21,30.4%
15,COc1cc2c(cc1CNC(=O)C(C)n1ccnc1C(C)C)OCCO2 (stereo not given),11.4%
16,Cc1cc(C)n(CCCNc2ncnc3c2NC(=O)CN3)n1,-40.1%
17,CCc1ccccc1Nc1noc2c1CN(C(=O)C1CCCO1)CC2 (stereo not given),68.6%
18,CCS(=O)(=O)CCNc1nc(C2CCCC2)nc2c1cnn2C,-115%
19,O=C(c1cc(C2CC2)on1)N1CCCC(n2cncn2)C1 (stereo not given),-34.5%
20,CCSc1cncc(NCc2ccc(N3CCNC(=O)C3)cc2)n1,38.9%
21,Cn1nccc1-c1nc2c(cc1C(=O)O)CCN(C(=O)C1CC1)CC2,-73.9%
22,Cc1cc2ccccc2n1CCC(=O)N1CCCC2(CC1)CNC(=O)O2 (stereo not given),21.3%

row,Structure (SMILES),INHIBITION
1,O=C(CSCCN1CCOCC1)N1CCc2ccccc2C1,-92.5%
2,O=C(c1cccnc1)N1CCN2C[C@H](OCc3ccccc3)C[C@H]2C1,-19.2%
3,CCN(CC)CC1CN(CCc2ccccc2)Cc2nccn2C1 (stereo not given),58.7%
4,CC(C)(C)c1nc(CN2CCC(c3nc4cc(Cl)ccc4o3)CC2)no1,-67.9%
5,Cc1ccc(-c2cn[nH]c2C2CCCN(c3cnccn3)C2)cc1 (stereo not given),-28%
6,Cc1csc(C(=O)N2CC(S(=O)(=O)C3CCCCC3)C2)c1,-52%
7,CCC(=O)N1CCN(C(=O)CCn2cccn2)CC1,-114%
8,CCc1nnsc1C(=O)NC1CCN(CCOc2ccc(Br)cc2)CC1,2.8%
9,c1cnc(N2CCC3(CC2)CC(NCC2CC2)c2ccccc23)nc1 (stereo not given),54.2%
10,Cn1cnc2c1CCN(Cc1csc(-c3ccccc3)n1)C2,-10.7%
11,Cc1cc(Cl)ccc1C(=O)N1C[C@H](C2CC2)[C@@H](N)C1,61%
12,CCc1c(C)nc2ccccc2c1N1CCC(O)CC1,0.854%
13,COc1nccc(N2CC[C@@H](N3CCCCCC3)[C@H](O)C2)c1C#N,52.3%
14,Cc1ccccc1C(=O)N1Cc2c(Cn3ccnc3)nn(C)c2C1,-35.3%
15,CN1CCCC1c1cc2cccnc2n1Cc1ccc(F)cc1 (stereo not given),69.9%
16,COCC(=O)N1CCc2ccccc2C12CCNCC2,-52%
17,CC(C)c1nnc2ccc(N3CCC(C(=O)Nc4nccs4)CC3)nn12,66.9%
18,CCOCCN1C[C@H](c2cccc(OC)c2)[C@@H](N)C1,-3.38%
19,COc1ccccc1NC(=O)N(CCO)Cc1ccsc1,-19.5%
20,CCN(C)C[C@@H]1CN(S(=O)(=O)c2ccc(C#N)cc2)C[C@@H]1CO,15.5%
21,CN(C)C(=O)CC1CC2(CCNCC2)c2cc(F)ccc21 (stereo not given),-22.3%
22,COc1ccc(CC(=O)NC(C)c2nc3cccnc3n2C(C)C)cc1 (stereo not given),-100%

row,Structure (SMILES),INHIBITION
1,c1ccc(CN2CCc3c(COCC4CC4)cncc3C2)nc1,59.3%
2,Cc1nc(CN(C)C2CCN(CCC(=O)N3CCOCC3)C2)no1 (stereo not given),-30.8%
3,Cc1csc(N2CCN(C3CCc4ccccc4C3)CC2)n1 (stereo not given),-22.1%
4,COC(=O)CNC(=O)c1nc(-c2ccccc2OC)c2cnccn12,-115%
5,O=S(=O)(c1cccnc1)N1CCN(Cc2nc(-c3cccs3)cs2)CC1,-29%
6,Cc1noc(C)c1-c1n[nH]c2c1CN(S(=O)(=O)c1cccs1)CC2,-24.2%
7,Cc1sc2c(C3CCNCC3)nc(Nc3cccc(F)c3)n2c1C,-126%
8,c1ccc2c(c1)CN(c1ncnc3sc4c(c13)CCNC4)CCO2,-26.7%
9,CCSc1cncc(N2CCC(NC(=O)C3CCCCC3)CC2)n1,-11.6%
10,CC(NC(=O)N1CCCN(Cc2cccs2)CC1)c1cccnc1 (stereo not given),-63.5%
11,Cc1cc(C)n(CC(C)NCCn2nc(C)c(Cl)c2C)n1 (stereo not given),-48.1%
12,Cc1cccc(CNCC2(O)CCCN(CC3CCCCC3)C2=O)n1 (stereo not given),-3.18%
13,CC(C)c1nc(C2CCCN(Cc3nnc(C4CC4)o3)C2)no1 (stereo not given),-52.6%
14,Cc1cn2nc(Sc3nnc(C(C)C)n3C)sc2n1,-104%
15,c1ccc(C2Cn3ccnc3CN2Cc2ncc[nH]2)cc1 (stereo not given),-116%
16,CN(Cc1cn2ccccc2c1C#N)C1CCCN(c2cccnn2)C1 (stereo not given),-92.9%
17,CN1CC(c2ccccc2)CC2(CCN(C(=O)c3ccccc3)CC2)C1 (stereo not given),18.1%
18,COc1ccc(-n2cccn2)c(CN2CCC3(CCCNC3)C2)c1 (stereo not given),68.3%
19,CC(C)c1cc(NC(=O)c2ccc(C(=O)NC(C)(C)C)cc2)[nH]n1,64%
20,Cc1cccn2cc(CN3CCCC(c4noc(C5CC5)n4)C3)nc12 (stereo not given),54.6%
21,CN(C)C(=O)C1(Oc2ccc(Cl)cc2)CCNCC1,49.2%
22,COC1CCN(C(=O)CCn2cccn2)CC1,53.1%

row,Structure (SMILES),INHIBITION
1,O=C(c1cc(Cl)c[nH]1)N1CCCC(c2cc(C(F)(F)F)[nH]n2)C1 (stereo not given),20.5%
2,Cc1cccc(CNC2CCCc3c2cnn3Cc2ccccc2)c1 (stereo not given),65.9%
3,Cc1cc2n(n1)CC(CNC1CCN(Cc3ccccn3)CC1)CN2 (stereo not given),-50.7%
4,COc1ccc(Cn2nnnc2SCC2CCCN(C)C2)cc1 (stereo not given),59.9%
5,O=C(NCCC1=CCCCC1)NC1CCCc2c1cnn2CCO (stereo not given),-134%
6,COCCN1CCN(CC(C)(O)c2cccc(C(F)(F)F)c2)CC1 (stereo not given),20.5%
7,CCn1nc(C)c(CN2CCC(c3ccn[nH]3)C2)c1C (stereo not given),-30.2%
8,CC(=O)NCCNCc1cn(CCN2CCSCC2)nc1C,-18%
9,COCC1(C(=O)N[C@H]2CN(c3nnc(C)s3)C[C@@H]2C2CC2)CCC1,-176%
10,Cc1cnn(CCNCc2ccccc2OCc2ccccn2)c1,67%
11,CN(C)CCCNC(=O)c1ccc(N(C)S(C)(=O)=O)cc1Cl,-70.5%
12,Cc1cnc(CN(Cc2cccc(O)c2)CC2CC2)cn1,-23.7%
13,Cc1nc(CN2CCCCC2CCc2ccc(O)cc2)no1 (stereo not given),-168%
14,COc1ccc2c(c1)OCC(CNc1cc(N)nc(SC)n1)C2 (stereo not given),-50.7%
15,Cc1ncc(CN(C)CC(O)c2cccc(C(F)(F)F)c2)s1 (stereo not given),54.7%
16,CCCn1cc(CN2CCC(c3[nH]ncc3S(C)(=O)=O)C2)cn1 (stereo not given),-45.2%
17,CN(C)C(=O)NC[C@@H]1OC[C@H]2CN(Cc3cccc(F)c3)CC[C@H]21,-66.7%
18,N[C@H]1CN(Cc2cnc(N3CCCC3)nc2)C[C@@H]1C1CC1,-9%
19,CN(C(=O)c1ccc(S(=O)(=O)NC(C)(C)C)cc1)C1(C#N)CCC1,5.67%
20,CCN(c1ccc(C(=O)NCc2cc[nH]n2)cc1)C(C)C,60.1%
21,COc1nn(C)c2c1CCCN(C(=O)c1ccc3ccccc3n1)C2,-94.4%
22,O=C(NCCn1ccnc1)c1ccn(-c2cccc(F)c2)n1,-1.32%

row,Structure (SMILES),INHIBITION
1,COc1ccc(-c2cccc(-c3ccn(CCCN(C)C)n3)c2)nn1,-18.6%
2,Cc1noc(C(C)C)c1C(=O)NCC1CCN(c2ccccc2)C1 (stereo not given),35.6%
3,COc1cc(CN2CCCC(Nc3cccc(F)c3)C2)cc(OC)c1O (stereo not given),36.9%
4,CN(C)[C@@H]1C[C@@H](CO)N(C(=O)Nc2cccc(F)c2F)C1,-46.8%
5,Fc1cccc(-c2nccnc2C2CCCNC2)c1 (stereo not given),14.9%
6,CCc1cccc(N2CCC(NC(=O)c3ccoc3C)CC2)c1,-16.9%
7,CCS(=O)(=O)N1CCCN(CCCOC)CC1,-97.9%
8,O=C(C1CCCC1)N1CCOC(c2nc(-c3ncccn3)no2)C1 (stereo not given),-66.9%
9,Cc1cc2c(N3CCC(N(C)Cc4nccs4)CC3)ncnc2s1,-19.4%
10,COCc1nc(N(C)C)ncc1C(=O)OC,-29.3%
11,CCOC(=O)N1CCCC2(CCN(Cc3ccccc3C#N)C2)C1 (stereo not given),-71.9%
12,Cc1ccc2c(c1)OC(C)(C)CC2NC(=O)C1CCN(C)CC1 (stereo not given),30.2%
13,O=C1CC2(CCCCN2C(=O)Cc2ccccc2)CN1c1cccnc1 (stereo not given),-37.3%
14,COc1ccc(CN(C)C(=O)CN2CC(n3cccn3)C2)cc1F,26.7%
15,CN1CCCCC1c1cncc(N2CCC(O)CC2)n1 (stereo not given),-68.9%
16,CCc1cc(N2CCCNCC2)n2nc(C)c(C)c2n1,54.5%
17,CCNC(=O)C1CCCN(C(=O)Nc2ccc3c(c2)CCCN3C)C1 (stereo not given),13.1%
18,COCCNC(=O)Nc1ccc(-n2cncn2)c(F)c1,-29%
19,Cc1cc(F)ccc1CN1CCCC2(C1)OCCO2,-67.8%
20,CCc1nnc2n1CCN(Cc1cccc3c1OCCO3)C2,43.7%
21,O=C(NCC1CCS(=O)(=O)C1)c1ccco1 (stereo not given),-48%
22,Cc1cc2c(cc1Cl)C=CC1(CCN(CC(=O)NC3CCCC3)CC1)O2,32.7%
